Measured values as given in PubChem BioAssay (NCATS).
“And” between values parts separate entries of the source, which are not always exact repeats. Equal entries are not always repeated. Records with an inconclusive call do not appear. The source made the active and inactive calls. The call rests on the fitted dose curve; in most records, active means well fitted curve in the direction sought with a large enough effect; inconclusive means small, poorly fitted or top-dose-only effect, or another doubt; inactive means no such curve, though single readings can be large; an effect the other way counts as inactive or inconclusive.

How the values were obtained:
[1] = biological target: Calcium and integrin-binding protein 1 (Homo sapiens) (UniProt Q99828); assay: Primary qHTS for Identification of Calcium Integrin Binding Protein 1 (CIB1) Competitor (AID 1508620);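 further: GST tagged CIB1 binding a fluorescein labelled alphaIIb integrin peptide tracer; top concentration of the series differs between compounds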
Calcium and integrin-binding protein 1 (Homo sapiens), sequence (Q99828 whole entry, looked up): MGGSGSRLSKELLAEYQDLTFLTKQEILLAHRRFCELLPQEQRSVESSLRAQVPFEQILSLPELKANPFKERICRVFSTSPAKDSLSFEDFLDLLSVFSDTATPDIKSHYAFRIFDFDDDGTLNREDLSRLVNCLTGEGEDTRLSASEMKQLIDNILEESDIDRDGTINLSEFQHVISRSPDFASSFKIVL
Procedure, shortened: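 CIB1-GST (1 uM final) and compound incubated 15 min at room temperature before adding FITC-alphaIIb peptide tracer (100 nM final). Competition for binding read by fluorescence polarization (ex 480, em 540) after another 15 min at room temperature.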

[2] = biological target: Glutathione peroxidase 1 (Homo sapiens) (UniProt P07203); assay: Primary qHTS Assay for Inhibitors of Recombinant Selenoprotein Glutathione Peroxidase 1 (GPX1) (AID 1845191); further: nearly all actives have a fitted effect of over 65% in size
Glutathione peroxidase 1 (Homo sapiens), sequence (P07203 whole entry, looked up): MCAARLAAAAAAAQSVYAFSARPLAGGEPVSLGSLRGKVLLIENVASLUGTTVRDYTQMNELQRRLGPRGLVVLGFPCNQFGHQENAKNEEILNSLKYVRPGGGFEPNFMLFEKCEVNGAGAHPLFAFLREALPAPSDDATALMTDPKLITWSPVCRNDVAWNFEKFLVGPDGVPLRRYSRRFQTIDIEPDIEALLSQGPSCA
Procedure, shortened: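 10 nM GPX1 + cpd, 30 min RT; start w/ 1 mM GSH, 0.5 mM cumene hydroperoxide, 0.5 mM NADPH, 100 nM GR, 0.01% BSA; buffer 50 mM Tris-HCl pH 7.5, 2 mM EDTA, 150 mM NaCl; Fl 340/450, 0 & 15 min.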

[3] = biological target: Phospholipid hydroperoxide glutathione peroxidase GPX4 (Homo sapiens) (UniProt P36969); assay: Primary qHTS Assay for Inhibitors of Recombinant Selenoprotein Glutathione Peroxidase 4 (GPX4) (AID 1845192); conditions: outcome: dose series up to 50 µM unless noted; further: nearly all actives have a fitted effect of over 65% in size; further: potency means the concentration at half of the fitted maximal effect
Phospholipid hydroperoxide glutathione peroxidase GPX4 (Homo sapiens), sequence (P36969 whole entry, looked up): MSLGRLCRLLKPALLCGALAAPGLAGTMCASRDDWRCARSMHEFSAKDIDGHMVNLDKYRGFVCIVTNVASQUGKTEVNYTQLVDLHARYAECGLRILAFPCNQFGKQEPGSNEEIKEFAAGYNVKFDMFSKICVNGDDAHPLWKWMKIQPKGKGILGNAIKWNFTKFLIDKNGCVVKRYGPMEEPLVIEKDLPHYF
Procedure, shortened: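 NADPH consumption, followed by fluorescence at 340/450 nm between 0 and 15 min, reports GPX4 activity via coupled glutathione reductase (100 nM). Enzyme 200 nM was pre-exposed to compound 30 min; 0.5 mM cumene hydroperoxide and 1 mM GSH served as substrates.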

[4] = biological target: Luciferin 4-monooxygenase (Photinus pyralis) (UniProt P08659); assay: Primary firefly luciferase (FLuc) qHTS assay for identification of artifact compounds. (AID 1845220); further: nearly all actives have a fitted effect of over 60% in size
Procedure, shortened: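 Cell-free, 1536-well qHTS. Buffer pH 7.6 with 0.01% Tween-20 and 0.05% BSA; 10 uM D-luciferin, 10 uM ATP; 10 nM P. pyralis luciferase; luminescence after 5 min.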

[5] = Primary fluorescence-based thiol-reactive (MSTI) qHTS assay for identification of artifact compounds. (AID 1845221);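 further: thiol-reactive compounds lower the probe fluorescence signal; nearly all actives have a fitted effect of over 65% in size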
Procedure, shortened: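 Compounds were incubated 1 h at room temperature in the dark with the MSTI probe (4 uM) in PBS pH 7.4, 2% DMSO. Signals were normalized between Acetyl-MSTI and MSTI.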

[6] = system: Nanoluciferase (engineered Oplophorus gracilirostris luciferase); assay: Primary Nanoluciferase (NLuc) qHTS assay for identification of artifact compounds. (AID 1845222)
Procedure, shortened: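 Compounds are pinned into diluted (1:55) conditioned medium of NLuc-expressing S16 cells and held 15 min at room temperature protected from light. Nano-Glo substrate follows, and luminescence is read 5 min later.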

[7] = Primary redox qHTS assay for identification of artifact compounds. (AID 1845223); further: potency means the concentration at half of the fitted maximal effect
Procedure, shortened: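 Amplex Red (25 uM) and HRP (250 mU/mL) in HBSS, with compounds for 15 min, then 250 uM DTT for 30 min, room temperature, dark. Fluorescence 525/598 nm read; normalized to DMSO and 10 uM DA3003; Hill fit.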

C33A = assay: Primary qHTS to identify gynecologic anti-cancer compounds using libraries of approved drugs and bioactive compounds (AID 1345084); conditions: Gynecologic cancer cell panel viability, ATPlite luminescence, 48 h; series mostly up to 57.5 µM; further: nearly all actives have a fitted effect of over 55% in size; further: potency means the concentration at half of the fitted maximal effect
Procedure, shortened: (§1)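 Luminescence from the ATPlite ATP-monitoring reagent indicates viable cell number; lower signal means cytotoxicity. Cells received compound 16 h after seeding and were exposed for 48 h across five concentrations.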

CAOV3 = assay: as above; conditions: Gynecologic cancer cell panel viability, ATPlite luminescence, 48 h; series mostly up to 57.5 µM
Procedure, shortened: as §1

CASKI = assay: as above; conditions: Gynecologic cancer cell panel viability, ATPlite luminescence, 48 h; series mostly up to 57.5 µM
Procedure, shortened: as §1

Es-2 = assay: as above; conditions: Gynecologic cancer cell panel viability, ATPlite luminescence, 48 h; series mostly up to 57.5 µM
Procedure, shortened: as §1

HeLa = assay: as above; conditions: Gynecologic cancer cell panel viability, ATPlite luminescence, 48 h; series mostly up to 57.5 µM
Procedure, shortened: as §1

Hek293T = assay: as above; conditions: Gynecologic cancer cell panel viability, ATPlite luminescence, 48 h, control line for the selectivity index; series mostly up to 57.5 µM
Procedure, shortened: as §1

JEG-3 = assay: as above; conditions: Gynecologic cancer cell panel viability, ATPlite luminescence, 48 h; series mostly up to 57.5 µM
Procedure, shortened: as §1

OV90 = assay: as above; conditions: Gynecologic cancer cell panel viability, ATPlite luminescence, 48 h; series mostly up to 57.5 µM
Procedure, shortened: as §1

Tov-21-G = assay: as above; conditions: Gynecologic cancer cell panel viability, ATPlite luminescence, 48 h; series mostly up to 57.5 µM
Procedure, shortened: as §1

Tov112D = assay: as above; conditions: Gynecologic cancer cell panel viability, ATPlite luminescence, 48 h; series mostly up to 57.5 µM
Procedure, shortened: as §1

[8] = system: Zika virus NS2B-NS3 protease (linked construct); assay: Primary screen NINDS Rhodamine qHTS for Zika virus inhibitors (AID 1347160); further: nearly all actives have a fitted effect of over 55% in size; further: potency means the concentration at half of the fitted maximal effect
Procedure, shortened: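 In 10 mM Tris-HCl pH 8.0 containing 0.01% Tween 20, linked NS2B-NS3 protease (25 nM final) is exposed to test compounds for 15 min. Cleavage of 1.5 microM Rhodamine110 substrate is tracked by fluorescence over 15 min.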

[9] = Primary qHTS for inhibitors of nuclear receptor binding SET domain protein 2 (NSD2) in an isogenic RCH-ACV NSD2 p.E1099K mutant (9B) (AID 1645876); further: nearly all actives have a fitted effect of over 70% in size; further: potency means the concentration at half of the fitted maximal effect
[10] = Primary qHTS for inhibitors of nuclear receptor binding SET domain protein 2 (NSD2) in an RCH-ACV wild type WT cells (2C) (AID 1645877); further: nearly all actives have a fitted effect of over 70% in size; further: potency means the concentration at half of the fitted maximal effect

Measured: Potency

N#Cc1c[nH]c2c(C(=O)N3CCN(CCc4ccc(F)cc4)CC3)cccc12
not listed: [8] | [9] | [10]
inactive: all other assays above

CN(C)C(=O)c1cc2cnc(Nc3ccc(N4CCNCC4)cn3)nc2n1C1CCCC1
active: [9] 4.09 µM | [10] 5.15 µM
not listed: [3] | [5]
inactive: all other assays above

CN(Cc1ccc(C(=O)O)cc1)c1ccc(OCc2c(-c3c(Cl)cccc3Cl)noc2C2CC2)nc1C(F)(F)F
active: [8] 2.51 µM
not listed: [2] | [3] | [9] | [10]
inactive: all other assays above

C/C=C(/COC(=O)/C(C)=C/C)C(=O)OC/C=C/c1ccc(OC)cc1
not listed: Tov112D | [9] | [10]
inactive: all other assays above

CCC(=O)c1cc(-c2ccc(Cl)cc2)n(-c2ccc(S(N)(=O)=O)cc2)c1C
active: [9] 23 µM | [10] 16.3 µM
inactive: all other assays above

CC[C@H](CO)Nc1nc(Nc2cccc(-c3ccccn3)c2)c2ncn(C(C)C)c2n1
active: [10] 16.3 µM
not listed: [3] | [7] | OV90 | Tov-21-G | [9]
inactive: all other assays above

Cc1ccccc1C(=O)Nc1ccc(C(=O)N2CCC[C@@H](O)c3cc(Cl)ccc32)c(C)c1
not listed: [9] | [10]
inactive: all other assays above

O=C(c1ccc(F)c(F)c1Nc1ccc(I)cc1F)N1CC(O)([C@@H]2CCCCN2)C1
inactive: [8] | [1] | [2] | [3] | [4] | [5] | [6] | [7] | HeLa | JEG-3
active: [9] 14.8 µM | [10] 14.5 µM and 14.8 µM

COc1ccc(C(=O)N(CCC(C)C)Cc2nc(C)c(C)n2Cc2ccccc2C)c(OC)c1
active: [9] 11.5 µM | [10] 11.5 µM
not listed: [5]
inactive: all other assays above

Cn1cc(-c2cnc3ccc4ccc(CS(=O)(=O)NCc5ccccn5)cc4c(=O)c3c2)cn1
active: [9] 20.9 µM
not listed: [1] | [3] | Tov112D | [10]
inactive: all other assays above

Cn1c(NC[C@@H](N)Cc2ccccc2)nc(-c2ccncc2)c(-c2ccc3ccccc3c2)c1=O
active: [9] 18.6 µM | [10] 26.3 µM
inactive: all other assays above

N#CCC(C1CCCC1)n1cc(-c2ncnc3[nH]ccc23)cn1 (stereo not given)
active: [9] 12.9 µM | [10] 20.5 µM | [3] 18 µM
not listed: [2]
inactive: all other assays above

COc1cccc(CNC(=O)Nc2nc(-c3ccncc3)cs2)c1
active: [9] 7.28 µM | [10] 1.63 µM
not listed: HeLa
inactive: all other assays above

CC(C)CCC[C@@H](C)[C@H]1CC[C@H]2[C@@H]3CC=C4C[C@@H](OC(=O)NCCN(C)C)CC[C@]4(C)[C@H]3CC[C@]12C
not listed: [2] | CAOV3 | CASKI | [9] | [10]
inactive: all other assays above

CN(C)CCCNc1nc(CN2CCN(C(c3ccc(Cl)cc3)c3ccc(Cl)cc3)CC2)nc2ccccc12
active: [9] 9.16 µM | [10] 7.28 µM
not listed: [2] | OV90
inactive: all other assays above

COc1cc(O)ccc1OCCNCC(O)COc1cccc2[nH]c3ccccc3c12 (stereo not given)
active: [9] 20.5 µM
not listed: [3] | [5] | CAOV3 | [10]
inactive: all other assays above

CCCCOc1ccc(-c2cncc(C(=O)NCc3cccnc3N3CCOCC3)c2)cc1Cl
inactive: all assays above

O=S(=O)(c1cccc2ccccc12)n1ccc2ccc(N3CCN4CCCC4C3)cc21 (stereo not given)
active: [9] 14.5 µM | [10] 14.5 µM
not listed: [5] | [7]
inactive: all other assays above

CC/C(=C(\c1ccc(O)cc1)c1ccc(OCCNC)cc1)c1ccccc1
not listed: [1] | [8] | [9] | [10]
inactive: all other assays above

CCOC(=O)c1cccc(CNc2ccc(N(C)C(=O)Nc3ccccc3)cc2)c1
active: [9] 14.5 µM | [10] 14.5 µM | [7] 23.8 µM
not listed: [5] | C33A | CASKI | Es-2 | Hek293T | OV90
inactive: all other assays above

CNc1ccc([N+](=O)[O-])cc1-n1cnc(-c2ccc(C(F)(F)F)cc2)c1
not listed: [9] | [10]
inactive: all other assays above

CCC[C@@H](NC(=O)N1C(=O)C(CC)(CC)[C@@H]1Oc1ccc(C(=O)N2CCN(C)CC2)cc1)c1ccc2c(c1)OCO2
not listed: [5] | [9] | [10]
inactive: all other assays above

O=C(c1ccc(F)c(F)c1Nc1ccc(I)cc1F)N1CC(O)(C2CCCCN2)C1 (stereo not given)
active: [9] 20.5 µM | [10] 18.3 µM | C33A 35.5 µM | CASKI 28.2 µM
not listed: CAOV3 | Es-2 | HeLa | OV90 | Tov-21-G | Tov112D
inactive: all other assays above

COc1cc(-c2cc(-c3ccc(N4CCNCC4)cc3)cnc2C)cc(OC)c1OC
active: [9] 9.34 µM
not listed: [3] | CAOV3 | OV90 | [10]
inactive: all other assays above

C=C(C)[C@@H]1CC[C@]2(C(=O)O)CC[C@]3(C)C(CCC4[C@@]5(C)C[C@@H](O)[C@H](O)C(C)(C)C5CC[C@]43C)C12 (stereo not given in full)
not listed: [3] | [9] | [10]
inactive: all other assays above
